According to PubChem BioAssay (Tox21):
“And” between values parts separate entries of the source, which are not always exact repeats. Equal values may be shown once. Inconclusive results are not listed. Entries that show only a call come without a potency. Some structures have more than one record in an assay (separate samples or runs), and their calls can disagree. The source made the active and inactive calls. Calls come from the whole dose curve; as a rule, active = well fitted curve in the direction sought with a large enough effect in the repeat runs; inconclusive = weak or mixed curves; inactive = no such curve, though single readings can be large; an effect the other way counts as inactive or inconclusive.

Legend:
[1] = target: Cytochrome P450 2D6 (Homo sapiens) (UniProt P10635); assay: Cytochrome P450 Family 2 Subfamily D Member 6 (CYP2D6) small molecule antagonists: luciferase reporter qHTS assay (AID 1671196); note: nearly all actives have a fitted effect of over 50% in size; note: potency is the fitted concentration of half-maximal effect
Outline: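 Read-out is luminescence from luciferin formed by CYP2D6 turnover of a proluciferin substrate, recorded as relative luminescence units. Reactions ran 1 h at room temperature after NADPH regeneration solution was added.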

[2] = target: Cytochrome P450 2C19 (Homo sapiens) (UniProt P33261); assay: Cytochrome P450 Family 2 Subfamily C Member 19 (CYP2C19) small molecule antagonists: luciferase reporter qHTS assay (AID 1671197); note: nearly all actives have a fitted effect of over 65% in size; note: potency is the fitted concentration of half-maximal effect
Outline: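 CYP2C19 P450-Glo, 1536-well qHTS. Cpd + enzyme/proluciferin substrate 10 min RT; + NADPH regen, 37C 1 h; stop with luciferin detection reagent, 20 min RT, luminescence (RLU). Pos ctrl ketoconazole.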

[3] = target: Cytochrome P450 2C9 (Homo sapiens) (UniProt P11712); assay: Cytochrome P450 Family 2 Subfamily C Member 9 (CYP2C9) small molecule antagonists: luciferase reporter qHTS assay (AID 1671198); note: nearly all actives have a fitted effect of over 50% in size; note: potency is the fitted concentration of half-maximal effect
Outline: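 CYP2C9 activity was measured with a P450-Glo proluciferin substrate. Enzyme–substrate mix was held with compound for 10 min at room temperature, then NADPH regeneration solution was added for 1 h at 37C. Luciferin product was read as luminescence.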

[4] = target: Cytochrome P450 1A2 (Homo sapiens) (UniProt P05177); assay: Cytochrome P450 Family 1 Subfamily A Member 2 (CYP1A2) small molecule antagonists: luciferase reporter qHTS assay (AID 1671199); note: nearly all actives have a fitted effect of over 50% in size; note: potency is the fitted concentration of half-maximal effect
Outline: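 P450-Glo CYP1A2, 1536-well qHTS: enzyme/proluciferin substrate + cpd (DMSO), 10 min RT; NADPH regen, 1 h RT; detection reagent, 20 min; luminescence, RLU.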

[5] = target: Voltage-gated inwardly rectifying potassium channel KCNH2 (Homo sapiens) (UniProt Q12809); assay: Human Ether-a-go-go-Related Gene (hERG) channel small molecule antagonists: fluorescence cell-based qHTS assay (AID 1671200);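 note: hERG-expressing U2OS cells given a thallium stimulus after FluxOR II dye loading; series mostly up to about 77 µM; nearly all actives have a fitted effect of over 50% in size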
Outline: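 Fluorescence at 540 nm emission (480 nm excitation) was recorded kinetically for 2 min at 1-second intervals once the thallium-containing stimulus reached cells previously loaded with FluxOR II dye.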

[6] = target: Cytochrome P450 3A4 (Homo sapiens) (UniProt P08684); assay: Cytochrome P450 Family 3 Subfamily A Member 4 (CYP3A4) small molecule antagonists: luciferase reporter qHTS assay (AID 1671201); note: nearly all actives have a fitted effect of over 50% in size; note: potency is the fitted concentration of half-maximal effect
Outline: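 qHTS, 1536-well. CYP3A4 + proluciferin substrate, cpd 10 min RT → NADPH regen 1 h RT → detection reagent 20 min → luminescence (RLU). Ketoconazole positive control.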

Cytochrome P450 2C9 (Homo sapiens), sequence (P11712 whole entry, looked up): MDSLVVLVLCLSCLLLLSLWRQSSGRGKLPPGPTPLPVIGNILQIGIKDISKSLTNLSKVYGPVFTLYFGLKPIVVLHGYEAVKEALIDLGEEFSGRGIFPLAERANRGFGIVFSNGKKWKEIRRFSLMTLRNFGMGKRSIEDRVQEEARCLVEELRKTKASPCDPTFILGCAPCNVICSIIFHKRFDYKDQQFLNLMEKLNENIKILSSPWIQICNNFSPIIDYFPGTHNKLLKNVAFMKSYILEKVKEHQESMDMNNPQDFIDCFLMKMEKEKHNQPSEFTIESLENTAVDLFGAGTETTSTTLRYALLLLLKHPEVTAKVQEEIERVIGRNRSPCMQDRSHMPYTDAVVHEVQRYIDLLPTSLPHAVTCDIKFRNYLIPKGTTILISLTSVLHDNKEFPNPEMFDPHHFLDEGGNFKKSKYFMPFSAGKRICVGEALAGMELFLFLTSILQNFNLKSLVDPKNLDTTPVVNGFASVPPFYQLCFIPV
Cytochrome P450 2D6 (Homo sapiens), sequence (P10635 whole entry, looked up): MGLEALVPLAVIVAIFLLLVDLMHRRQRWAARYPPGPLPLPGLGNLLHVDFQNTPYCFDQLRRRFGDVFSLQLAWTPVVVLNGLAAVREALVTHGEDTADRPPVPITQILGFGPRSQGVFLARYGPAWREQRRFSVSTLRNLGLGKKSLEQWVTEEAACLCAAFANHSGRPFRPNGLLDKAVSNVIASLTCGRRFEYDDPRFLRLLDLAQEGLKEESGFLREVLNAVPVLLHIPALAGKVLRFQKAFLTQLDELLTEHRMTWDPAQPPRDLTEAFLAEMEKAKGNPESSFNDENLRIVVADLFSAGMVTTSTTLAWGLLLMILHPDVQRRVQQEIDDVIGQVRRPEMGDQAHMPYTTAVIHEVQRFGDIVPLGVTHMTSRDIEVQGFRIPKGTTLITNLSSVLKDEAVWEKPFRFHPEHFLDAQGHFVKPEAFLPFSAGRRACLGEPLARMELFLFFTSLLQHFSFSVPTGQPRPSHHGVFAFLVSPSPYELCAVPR
Cytochrome P450 3A4 (Homo sapiens), sequence (P08684 whole entry, looked up): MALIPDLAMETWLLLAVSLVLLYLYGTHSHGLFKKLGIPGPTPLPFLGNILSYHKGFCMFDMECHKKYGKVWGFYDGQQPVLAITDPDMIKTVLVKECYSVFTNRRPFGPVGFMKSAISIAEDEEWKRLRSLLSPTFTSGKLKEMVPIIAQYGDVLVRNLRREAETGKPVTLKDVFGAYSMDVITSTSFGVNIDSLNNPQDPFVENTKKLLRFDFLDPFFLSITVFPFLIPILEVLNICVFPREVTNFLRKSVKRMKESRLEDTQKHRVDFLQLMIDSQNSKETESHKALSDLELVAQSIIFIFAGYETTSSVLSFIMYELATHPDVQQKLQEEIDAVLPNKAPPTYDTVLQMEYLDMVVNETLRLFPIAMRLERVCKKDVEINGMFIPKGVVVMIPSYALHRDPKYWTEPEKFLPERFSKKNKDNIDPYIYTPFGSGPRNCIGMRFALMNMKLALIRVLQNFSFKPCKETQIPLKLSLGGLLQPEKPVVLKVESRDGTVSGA
Cytochrome P450 1A2 (Homo sapiens), sequence (P05177 whole entry, looked up): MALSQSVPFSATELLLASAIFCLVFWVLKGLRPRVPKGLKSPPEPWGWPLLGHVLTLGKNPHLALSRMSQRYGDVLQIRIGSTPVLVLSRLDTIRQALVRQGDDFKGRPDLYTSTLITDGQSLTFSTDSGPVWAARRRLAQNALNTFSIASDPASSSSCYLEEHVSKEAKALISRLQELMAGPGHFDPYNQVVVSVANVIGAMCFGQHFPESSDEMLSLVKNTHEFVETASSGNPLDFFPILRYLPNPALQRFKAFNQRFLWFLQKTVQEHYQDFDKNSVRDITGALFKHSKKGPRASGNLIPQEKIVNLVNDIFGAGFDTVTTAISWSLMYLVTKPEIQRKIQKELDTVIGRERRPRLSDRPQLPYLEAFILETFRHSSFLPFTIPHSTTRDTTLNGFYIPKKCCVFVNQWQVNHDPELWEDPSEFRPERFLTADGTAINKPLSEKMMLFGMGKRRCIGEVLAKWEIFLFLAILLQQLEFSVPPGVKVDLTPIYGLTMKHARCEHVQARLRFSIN
Voltage-gated inwardly rectifying potassium channel KCNH2 (Homo sapiens), sequence (Q12809 whole entry, looked up): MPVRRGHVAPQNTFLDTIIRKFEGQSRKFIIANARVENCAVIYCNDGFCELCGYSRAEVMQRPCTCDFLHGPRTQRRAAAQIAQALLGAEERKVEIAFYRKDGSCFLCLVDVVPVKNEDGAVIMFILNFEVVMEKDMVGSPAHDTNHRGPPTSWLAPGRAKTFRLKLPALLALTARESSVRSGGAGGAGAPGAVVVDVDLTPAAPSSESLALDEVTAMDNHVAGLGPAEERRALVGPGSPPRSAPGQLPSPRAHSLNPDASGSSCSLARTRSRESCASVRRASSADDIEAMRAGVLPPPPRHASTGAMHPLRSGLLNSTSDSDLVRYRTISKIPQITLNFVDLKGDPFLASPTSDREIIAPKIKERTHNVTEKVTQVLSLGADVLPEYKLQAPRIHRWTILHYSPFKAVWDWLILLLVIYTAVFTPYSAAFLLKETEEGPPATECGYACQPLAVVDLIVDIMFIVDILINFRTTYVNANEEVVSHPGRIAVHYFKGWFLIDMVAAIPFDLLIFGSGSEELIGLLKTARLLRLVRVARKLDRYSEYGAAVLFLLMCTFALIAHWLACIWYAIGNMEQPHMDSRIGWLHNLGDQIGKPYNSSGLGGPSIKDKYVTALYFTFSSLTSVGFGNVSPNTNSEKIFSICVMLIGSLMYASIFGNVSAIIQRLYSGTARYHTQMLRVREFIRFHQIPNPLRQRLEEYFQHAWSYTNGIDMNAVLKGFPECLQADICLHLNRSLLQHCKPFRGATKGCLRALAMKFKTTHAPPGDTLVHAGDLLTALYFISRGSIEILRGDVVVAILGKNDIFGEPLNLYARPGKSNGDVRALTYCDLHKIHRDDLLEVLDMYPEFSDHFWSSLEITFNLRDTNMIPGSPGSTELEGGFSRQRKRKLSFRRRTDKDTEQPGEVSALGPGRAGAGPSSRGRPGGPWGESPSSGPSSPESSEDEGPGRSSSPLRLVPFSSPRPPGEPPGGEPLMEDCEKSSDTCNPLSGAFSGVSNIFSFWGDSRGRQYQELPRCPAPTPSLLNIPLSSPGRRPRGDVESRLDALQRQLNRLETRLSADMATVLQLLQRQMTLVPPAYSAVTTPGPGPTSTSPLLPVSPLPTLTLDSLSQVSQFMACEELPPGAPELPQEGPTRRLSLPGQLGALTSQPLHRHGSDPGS
Cytochrome P450 2C19 (Homo sapiens), sequence (P33261 whole entry, looked up): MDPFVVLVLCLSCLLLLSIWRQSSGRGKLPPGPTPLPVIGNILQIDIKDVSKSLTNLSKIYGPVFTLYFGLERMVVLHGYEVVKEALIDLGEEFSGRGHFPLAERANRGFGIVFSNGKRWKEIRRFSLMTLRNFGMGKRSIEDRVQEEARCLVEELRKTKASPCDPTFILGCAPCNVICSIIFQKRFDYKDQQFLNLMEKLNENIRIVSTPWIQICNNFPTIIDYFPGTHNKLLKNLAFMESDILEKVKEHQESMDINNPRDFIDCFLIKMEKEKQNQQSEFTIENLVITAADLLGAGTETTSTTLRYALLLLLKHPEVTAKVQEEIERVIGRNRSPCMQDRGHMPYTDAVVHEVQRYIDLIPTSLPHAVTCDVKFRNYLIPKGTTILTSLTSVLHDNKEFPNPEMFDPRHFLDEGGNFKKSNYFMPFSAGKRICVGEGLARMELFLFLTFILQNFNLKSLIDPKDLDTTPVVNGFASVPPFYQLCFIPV

| Compound | Potency [1] | Potency [2] | Potency [3] | Potency [4] | outcome [5] | Potency [6] |
| --- | --- | --- | --- | --- | --- | --- |
| Nc1ccccc1[N+](=O)[O-] | inactive | inactive | inactive | 35.9 µM (active) | inactive | inactive |
| CCCCCCCCCCCCCCCO | inactive | 35.9 µM (active) and 39.9 µM (active) | 40.3 µM (active) | 71.6 µM (active) | inactive | inactive |
| Cc1ccc(S(N)(=O)=O)cc1 | inactive | 19.9 µM (active) and inactive | inactive | inactive | inactive | 28.1 µM (active) and inactive |
| CCCCCCCCCC | inactive | inactive and 71 µM (active) | inactive and 79.6 µM (active) | inactive | inactive | inactive |
| O=c1[nH]nnc2ccccc12 | inactive | inactive | inactive | inactive | inactive | inactive |
| CCCC(C)=O | inactive | inactive | inactive | inactive | inactive | inactive |
| CCCCC(CC)COC(=O)CCCCC(=O)OCC(CC)CCCC (centres undefined) | inactive | 70.6 µM (active) | 28.3 µM (active) | inactive and 35.6 µM (active) | inactive | inactive |
| CCCCCC/C(C=O)=C\c1ccccc1 | inactive | 40.4 µM (active) and 20 µM (active) | 35.6 µM (active) | 22.7 µM (active) and 8.94 µM (active) | inactive | inactive |
| C=C(C)C(=O)Nc1ccc(Cl)c(Cl)c1 | inactive | 22.7 µM (active) and 31.6 µM (active) | 36 µM (active) and 63 µM (active) | 2.86 µM (active) and 5 µM (active) | inactive | inactive |
| Nc1cc([N+](=O)[O-])ccc1O | inactive | 39.9 µM (active) and inactive | 31.7 µM (active) and 39.7 µM (active) | 39.9 µM (active) | inactive | inactive |
| O=P(OC(CCl)CCl)(OC(CCl)CCl)OC(CCl)CCl | 39.7 µM (active) and 35.6 µM (active) | 7.06 µM (active) and 35.6 µM (active) | 35.4 µM (active) and 35.6 µM (active) | 35.4 µM (active) and 31.7 µM (active) | inactive | 706 nM (active) and 2.83 µM (active) |
| Cc1cccnc1 | inactive | inactive | inactive | inactive | inactive | inactive |
| CCc1cccc(C)c1N | inactive | 68.8 µM (active) and 71 µM (active) | inactive | 39.9 µM (active) | inactive | inactive |
| CCCCCCOCCO | inactive | inactive | inactive | inactive | inactive | inactive |
| CCOC(=O)NNc1nncc2ccccc12 | 35.6 µM (active) | inactive | inactive | 20 µM (active) | inactive | inactive |
| O=C(O)c1ccc2c(c1)C(=O)OC2=O | inactive | inactive | inactive | inactive | inactive | inactive |
| CCCCCCCCCCCCS | inactive | inactive | inactive | inactive | inactive | inactive |
| CSCCC=O | inactive | 75.8 µM (active) and 7.1 µM (active) | 35.6 µM (active) | 19 µM (active) and 4.48 µM (active) | inactive | inactive |
| CC1=C(C)S(=O)(=O)CCS1(=O)=O | inactive | 69.7 µM (active) and inactive | inactive | inactive | inactive | inactive |

| Compound | Potency [1] | Potency [2] | Potency [3] | Potency [4] | outcome [5] | Potency [6] |
| --- | --- | --- | --- | --- | --- | --- |
| CCN(CC)c1ccc(C(=O)c2ccccc2C(=O)O)c(O)c1 | inactive | 71.3 µM (active) and inactive | 35.7 µM (active) and 31.7 µM (active) | inactive | inactive | inactive |
| CCCCCCCCCCCCOCCO | inactive | 25.2 µM (active) and inactive | 39.9 µM (active) | 31.7 µM (active) and 34.7 µM (active) | inactive | inactive |
| O=[N+]([O-])c1ccc(/C=C/c2ccc([N+](=O)[O-])cc2S(=O)(=O)O)c(S(=O)(=O)O)c1 | inactive | inactive | 31.7 µM (active) and 39.9 µM (active) | inactive | inactive | inactive |
| OCC(CO)(CBr)CBr | inactive | inactive | inactive | 40.4 µM (active) and inactive | inactive | inactive |
| CCCCCOC(C)=O | inactive | 32.1 µM (active) and inactive | 10 µM (active) | inactive | inactive | inactive |
| CCCCOC(=O)COc1ccc(Cl)cc1Cl | inactive | 36 µM (active) and 39.9 µM (active) | 36 µM (active) and 35.6 µM (active) | 40.4 µM (active) and 39.9 µM (active) | – | inactive |
| c1ccc2c(c1)ccc1ccccc12 | inactive | 77.5 µM (active) and 39.9 µM (active) | – | 6.16 µM (active) and 3.99 µM (active) | inactive | inactive |
| CCCCC(CC)COC(=O)CS (centres undefined) | 28.6 µM (active) | 25.5 µM (active) and inactive | 64.1 µM (active) and 71 µM (active) | 64.1 µM (active) and inactive | inactive | 40.4 µM (active) |
| O=C(CC(C(=O)OC1CCCCC1)S(=O)(=O)O)OC1CCCCC1 (centres undefined) | inactive | inactive | 40.1 µM (active) and 35.1 µM (active) | inactive | inactive | inactive |
| CCCCCC1=CCCC1=O | inactive | 20.4 µM (active) and inactive | – | inactive | inactive | inactive |
| C/C=C1/CC2C=CC1C2 (centres undefined) | inactive | inactive | inactive and 39.9 µM (active) | inactive | inactive | inactive and 31.7 µM (active) |
| OCc1cccnc1 | – | – | – | – | inactive | – |
| CC(=O)CC(=O)Nc1ccccc1C | inactive | inactive | – | 39.9 µM (active) | inactive | inactive |
| CC(=O)CC(=O)Nc1ccccc1 | inactive | 70.9 µM (active) | – | 35.5 µM (active) and 39.9 µM (active) | inactive | inactive |
| CCCCCCCCC/C=C/CC1CC(=O)OC1=O (centres undefined) | inactive and 39.9 µM (active) | – | 80 µM (active) and 39.9 µM (active) | inactive | inactive | inactive |
| O=C1CCC(N2C(=O)c3ccccc3C2=O)C(=O)N1 (centres undefined) | – | inactive | inactive | inactive | inactive | inactive |
| Cc1cccc(O)c1 | inactive | inactive | inactive | – | inactive | inactive |
| C[C@H]1C[C@H]2[C@@H]3CCC4=CC(=O)C=C[C@]4(C)[C@@]3(F)[C@@H](O)C[C@]2(C)[C@@]1(O)C(=O)CO | – | – | – | 22.4 µM (active) and inactive | inactive | – |
| O=C(Oc1ccccc1)c1ccccc1 | inactive | inactive | inactive | 31.7 µM (active) | inactive | inactive |

| Compound | Potency [1] | Potency [2] | Potency [3] | Potency [4] | outcome [5] | Potency [6] |
| --- | --- | --- | --- | --- | --- | --- |
| CCC(O)OC(O)CC (centres undefined) | 36 µM (active) and inactive | inactive | inactive | inactive | inactive | inactive |
| c1ccc2scnc2c1 | inactive | inactive | inactive | – | inactive | inactive |
| Oc1cccc2ccccc12 | – | 23 µM (active) and 39.9 µM (active) | 36.5 µM (active) and 35.6 µM (active) | – | inactive | – |
| O=C=NCCCCCCN=C=O | inactive | 69.4 µM (active) and inactive | – | inactive | inactive | inactive |
| CC1CCC(C(C)C)C(O)C1 (centres undefined) | inactive | 70.3 µM (active) and inactive | inactive | – | inactive | inactive |
| C[Si](O[Si](C)(C)C)O[Si](C)(C)C | inactive | inactive | inactive | inactive | inactive | inactive |
| CCCCCCCCCCCCc1ccccc1 | inactive | inactive | inactive | inactive | – | inactive |
| CCC(O)OCCCOC (centres undefined) | inactive | 41 µM (active) and inactive | inactive | inactive | inactive | inactive |
| O=C(O)CC(C(=O)O)C(CC(=O)O)C(=O)O (centres undefined) | inactive | – | inactive | – | inactive | inactive |
| Cc1occc(=O)c1O | inactive | 71 µM (active) and inactive | – | inactive | inactive | inactive |
| CCCCN(CCCC)CCCC | inactive | – | 89.4 µM (active) | 35.5 µM (active) and inactive | inactive | inactive |
| CCCSc1ccc2nc(NC(=O)OC)[nH]c2c1 | inactive | inactive | – | 5.64 µM (active) and 5.75 µM (active) | inactive | – |
| O=C(O)CCCCCCCCCCC(=O)O | 35.9 µM (active) and 39.9 µM (active) | 32 µM (active) and 31.7 µM (active) | – | inactive | inactive | inactive |
| COc1ccc(NC(C)=O)cc1N | inactive | 39.8 µM (active) and 39.9 µM (active) | – | 17.8 µM (active) and 25.2 µM (active) | inactive | inactive |
| COc1ccc(Cl)cc1C(=O)NCCc1ccc(S(=O)(=O)NC(=O)NC2CCCCC2)cc1 | inactive | inactive | – | inactive | – | – |
| CCCCC(CC)CO (centres undefined) | inactive | inactive | inactive | inactive | inactive | inactive |
| O=C(O)c1ccc(C(=O)O)cc1 | inactive | inactive | inactive | – | inactive | inactive |
| FC(F)(F)c1ccc(Cl)c(Cl)c1 | inactive | inactive | inactive | – | inactive | inactive |
